Glyco luc inh: increase of ERlucT glycosylation luciferase signal, primary screen, N-linked glycosylation inhibitor project, D54 ERlucT cells, luminescence, set 2; actives 0.23% (n = 360,000); reporter increase, % at 12.5 µM; D54 ERlucT glycosylation luciferase reporter, 24 h; percent of 100 nM tunicamycin response;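 active = mean luciferase reporter signal, scaled so untreated is 0 and the glycosylation-blocking control 100, at or above a set limit in every replicate; inconclusive = mean reaches the limit but not every replicate does; inactive = mean below the limit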;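 note: luciferase carries N-glycosylation sites so blocking glycosylation raises the light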
esBAF inh: Bmi1 luciferase reporter increase in mESCs, primary screen, esBAF inhibitor project, mouse ES cells, Bmi1 luciferase knock-in, single point. AID 602393, 2012. actives 2% (n = 350,000). 24 h; 100% = twice the neutral-well signal. reporter increase, % at 12.5 µM; in the data active = activation above about 40%; inconclusive = no clear call, values can overlap the other calls;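 note: a rise in the Bmi1 reporter signal indicates esBAF inhibition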
PvdQ inh: P. aeruginosa PvdQ acylase inhibitors, primary screen, biochemical, fluorescence, plate reader and imaging, single point; actives 0.063% (n = 340,000); AID 488965, 2010; purified PvdQ acylase; inhibition, % at 10 µM; in the data active = inhibition above about 30%, passing the limit was not always enough; inconclusive = no clear call, values can overlap the other calls
Vif inh: HIV Vif self-association inhibitors, primary screen, imaging, HEK293T, single point; HEK293T cells, Vif self-association by quenched fluorescence, 24 h; inhibition, % at 7.49 µM; actives 0.35% (n = 340,000); AID 602346, 2012; in the data active = inhibition above about 50%, passing the limit was not always enough; inconclusive = no clear call, values can overlap the other calls; inactive = below about 31%
MITF act: activators of MITF-driven TRPM1 promoter reporter, primary screen, cell-based, SK-MEL-5, luciferase, single point. actives 0.75% (n = 300,000). activation, % at 12.5 µM. SK-MEL-5 TRPM1-promoter luciferase, 24 h; % of positive control, neutral wells = 0. AID 588334, 2011;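 active = mean activation of at least 80% with every replicate also reaching 80%; inconclusive = mean reaches 80% but some replicate falls short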
Wnt act: Wnt/beta-catenin pathway activators, primary screen, cell-based, plate reader, single point; Wnt/beta-catenin reporter cell assay, activator; actives 1.2% (n = 300,000); AID 743398, 2014; activation, % at 9.35 µM; in the data active = activation above about 30%, passing the limit was not always enough; inconclusive = no clear call, values can overlap the other calls
Numbers stand for hits. In the library only some 2.9% were active in any assay of this set; here they are far more common.

How did CCC(=O)N1[C@H](C(=O)NCc2ccccc2F)[C@@H](CO)[C@@H]2Cn3c(cccc3=O)[C@@H]21 do in these assays?
esBAF inh: inactive

What do the screens show for `COc1ccccc1-c1cc(C(=O)N2CCCC2)no1`?
Glyco luc inh: inactive; esBAF inh: inactive; PvdQ inh: inactive; Vif inh: inactive; MITF act: inactive; Wnt act: 37

How did COc1ccc(NS(=O)(=O)c2cn(C)c(=O)n(C)c2=O)cc1 do in these assays?
Glyco luc inh: inactive; esBAF inh: inactive; PvdQ inh: inactive; Vif inh: inactive; MITF act: inactive; Wnt act: 42

Results for O=C(C[C@@H]1CC[C@@H]2[C@H](COC[C@H](O)CN2S(=O)(=O)c2ccccc2)O1)NCCN1CCCCC1 ?
esBAF inh: inactive

How did CN(C)c1ccc(NC(=O)CN2CCc3ccccc3C2)cc1 do in these assays?
Glyco luc inh: inactive; esBAF inh: 44; PvdQ inh: inactive; Vif inh: inactive; MITF act: inactive; Wnt act: inactive

How did Cc1ccc(C(=O)OCC(=O)Nc2ccc3c(c2)OCO3)o1 do in these assays?
Glyco luc inh: inactive; esBAF inh: inactive; PvdQ inh: inactive; Vif inh: inactive; MITF act: inactive; Wnt act: inactive

Results for N/C(=N\OC(=O)c1ccoc1)c1ccc(Br)cc1 ?
Glyco luc inh: inactive; esBAF inh: 44; PvdQ inh: inactive; Vif inh: inactive; MITF act: 93; Wnt act: 42

How did CC(C)CNC(=O)COC(=O)c1c2c(nc3ccccc13)/C(=C\c1cccs1)CC2 do in these assays?
Glyco luc inh: inactive; esBAF inh: 55; PvdQ inh: inactive; Vif inh: inactive; MITF act: inactive; Wnt act: inactive

How did O=C(Nc1ccc(Cl)cc1)c1ccc(CN2CCc3ccccc3C2)cc1 do in these assays?
Glyco luc inh: inactive; esBAF inh: 49; PvdQ inh: inactive; Vif inh: inactive; MITF act: inactive; Wnt act: inactive

How did CCc1ccc(S(=O)(=O)Nc2cc3c(cc2C)n(C)c(=O)n3C)cc1 do in these assays?
Glyco luc inh: 46; esBAF inh: inactive; PvdQ inh: inactive; Vif inh: inactive; MITF act: inactive; Wnt act: inactive

What do the screens show for `CCc1ccc(/C=N/NC(=O)c2cc(-c3ccncc3)nc3ccccc23)s1`?
Glyco luc inh: 30; PvdQ inh: inactive; Vif inh: inactive; MITF act: inactive; Wnt act: inactive

What do the screens show for `Cc1noc(C)c1S(=O)(=O)Nc1cccc2c1O[C@H](CN(C)S(=O)(=O)c1cccs1)[C@H](C)CN([C@@H](C)CO)C2=O`?
esBAF inh: inactive

What do the screens show for `COc1ccc(-c2nc(-c3ccccc3OC)no2)cc1OC`?
Glyco luc inh: inactive; esBAF inh: 55; PvdQ inh: inactive; Vif inh: inactive

Results for c1cncc(C2Nc3ccccc3-c3nc4ccccc4n32)c1 (stereo not drawn) ?
Glyco luc inh: inactive; esBAF inh: 59; PvdQ inh: inactive; Vif inh: inactive; MITF act: inactive; Wnt act: inactive

How did O=C(NCC1CC1)[C@@H]1[C@@H](CO)[C@@H]2Cn3c(cccc3=O)[C@@H]2N1C(=O)CC1CC1 do in these assays?
esBAF inh: inactive

What do the screens show for `Cc1noc(C)c1NC(=O)N(C)C[C@H]1Oc2ccc(NC(=O)Cc3cn(C)c4ccccc34)cc2C(=O)N([C@@H](C)CO)C[C@H]1C`?
esBAF inh: inactive

Results for O=C(NCCc1ccccc1)C1=COCCO1 ?
Glyco luc inh: inactive; esBAF inh: 48; PvdQ inh: inactive; Vif inh: inactive; MITF act: inactive; Wnt act: inactive

How did Cc1nc(OCC(C)C)c2sc3nc4c(cc3c2n1)COC(C)(C)C4 do in these assays?
Glyco luc inh: inactive; Vif inh: inactive; Wnt act: 52

What do the screens show for `COc1ccc(-c2ccc(SCc3ccccn3)nn2)cc1OC`?
Glyco luc inh: inactive; esBAF inh: inactive; PvdQ inh: inactive; Vif inh: inactive; MITF act: inactive; Wnt act: inactive

Results for O=C(Nc1ccccc1F)c1ccc2snnc2c1 ?
Glyco luc inh: inactive; esBAF inh: inactive; PvdQ inh: inactive; Vif inh: inactive; MITF act: inactive; Wnt act: inactive

How did [O-]/[N+](=C\c1ccccc1)c1ccc(Br)cc1 do in these assays?
Glyco luc inh: inactive; esBAF inh: 75; PvdQ inh: inactive; Vif inh: inactive; MITF act: inactive; Wnt act: 32

How did O=C(N[C@@H]1CC[C@H](CC(=O)N2CCOCC2)O[C@H]1CO)c1ccc2c(c1)OCO2 do in these assays?
esBAF inh: inactive

What do the screens show for `Cc1cc(C(=O)Nc2cccc3c2O[C@H](CN(C)C(=O)Nc2c(C)noc2C)[C@@H](C)CN([C@H](C)CO)C3=O)n(C)n1`?
esBAF inh: inactive

Results for O=C(N=Nc1c(O)[nH]c2ccc(Br)cc12)c1ccco1 ?
Glyco luc inh: inactive; esBAF inh: 60.1; Wnt act: 36.4

How did Cc1noc(C)c1NC(=O)Nc1ccc2c(c1)C(=O)N([C@@H](C)CO)C[C@@H](C)[C@H](CN(C)S(=O)(=O)c1cn(C)cn1)OCCCC[C@@H](C)O2 do in these assays?
esBAF inh: inactive

How did C[C@@H]1CN([C@H](C)CO)S(=O)(=O)c2ccc(-c3cncnc3)cc2O[C@@H]1CN(C)C(=O)C1CCCCC1 do in these assays?
esBAF inh: inactive

What do the screens show for `Cn1nnc(NC(=S)NC(=O)c2ccc(-c3ccc(Br)cc3)o2)n1`?
Glyco luc inh: inactive; PvdQ inh: inactive; Vif inh: inactive; MITF act: inactive; Wnt act: 48.6

How did O=C(Nc1ccc(Cc2ccncc2)cc1)c1ccc(Br)o1 do in these assays?
Glyco luc inh: inactive; esBAF inh: inactive; PvdQ inh: inactive; Vif inh: inactive; MITF act: inactive; Wnt act: inactive

How did COC(=O)c1sc(NC(=O)c2oc3ccccc3c2C)nc1C do in these assays?
Glyco luc inh: inactive; esBAF inh: 60.4; PvdQ inh: inactive; Vif inh: inactive; MITF act: inactive

How did N#Cc1cccnc1Nc1ccc(Cl)cc1 do in these assays?
Glyco luc inh: inactive; esBAF inh: inactive; PvdQ inh: 32; Vif inh: inactive; MITF act: inactive; Wnt act: inactive

Results for Cc1ccc(CNC(=O)Nc2ccc(C)cc2)cc1 ?
Glyco luc inh: inactive; esBAF inh: inactive; PvdQ inh: inactive; Vif inh: inactive; MITF act: inactive; Wnt act: inactive
